The panel holds about 83,000 compounds, 20% with a hit somewhere; the sample as a whole holds those more often.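 Treatment: one concentration, 48 hours, 96-well format. Scoring: percent growth, with anything below 10 considered active.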 Activity calls are given as the source filed them.
How the values were obtained:
Experiment in all cases: NCI-60 one-dose screen, 48 h (100 = growth as untreated, 0 = no growth, -100 = all killed)
Conditions in all cases: 10 µM unless noted
[1] = system: DU-145 prostate
[2] = system: K-562 leukemia
[3] = system: MALME-3M melanoma
[4] = system: MDA-MB-231 breast
[5] = system: RXF 393 renal
[6] = system: SF-268 CNS
[7] = system: SF-295 CNS
[8] = system: SF-539 CNS
[9] = system: UACC-257 melanoma
[10] = system: M14 melanoma
[11] = system: HCT-15 colon
[12] = system: HT29 colon
[13] = system: SNB-75 CNS
[14] = system: SNB-19 CNS
[15] = system: U251 CNS
[16] = system: PC-3 prostate
[17] = system: SK-MEL-5 melanoma
[18] = system: UACC-62 melanoma
[19] = system: LOX IMVI melanoma
[20] = system: SK-MEL-28 melanoma

Measured: growth

Nc1c(C(=O)Nc2ccccc2)sc2nc3c(cc12)CN(C(=O)OCc1ccccc1)CC3
inactive: [1] 59.4% | [2] 21.5% | [3] 52.3% | [4] 68.4% | [5] 68.2% | [6] 62.2% | [7] 40.7% | [8] 44.9% | [9] 59.6% | [10] 26.5% | [11] 37.3% | [12] 15.7% | [13] 49.6% | [14] 56.1% | [15] 37.8% | [16] 46% | [17] 36% | [18] 43% | [19] 40.8% | [20] 62.3%

C(=C\c1cn(-c2ccccc2)nc1-c1ccccc1)/c1nnc(-c2c[nH]c3ccccc23)o1
inactive: [1] 27% | [2] 61.5% | [5] 53.5% | [6] 40.9% | [7] 29.8% | [8] 59.2% | [9] 107% | [10] 45.5% | [11] 69% | [12] 39.7% | [13] 17.6% | [14] 60.5% | [15] 20.9% | [16] 26% | [17] 59.4% | [18] 95.4% | [19] 47.6% | [20] 53.2%
active: [3] 7.81% | [4] 9.62%

COC(=O)c1cncc(C(=O)Nc2ccc(-n3cnc4ccccc43)cc2)c1
inactive: [1] 105% | [2] 94.5% | [3] 124% | [4] 94% | [5] 100% | [6] 91.9% | [7] 100% | [8] 95.9% | [9] 104% | [10] 102% | [11] 100% | [12] 96.5% | [13] 117% | [14] 99.1% | [15] 91.4% | [16] 92.1% | [17] 93.9% | [18] 93.4% | [19] 96.4% | [20] 103%

COc1ccc2nc3c(n2c1)C(=O)C(=O)c1ccccc1-3
active: [1] -92.5% | [2] -18.2% | [3] -90.1% | [5] -16.9% | [6] 2.6% | [7] -95.3% | [8] -95.3% | [9] -83.2% | [10] -82.9% | [11] -60.2% | [13] -54.4% | [14] -30.9% | [15] -59.4% | [17] -99.5% | [18] -91.1% | [19] -68.4% | [20] -83.2%
inactive: [4] 16.7% | [12] 64% | [16] 22.3%

CC(=O)Nc1c(C(=O)Nc2ccccc2)sc2nc3c(cc12)C(OC(C)=O)CCC3 (stereo not given)
inactive: [1] 105% | [2] 72.1% | [3] 89.7% | [4] 101% | [5] 62.1% | [6] 97.5% | [7] 32.4% | [8] 95.8% | [9] 64.8% | [10] 90.3% | [11] 99.7% | [12] 104% | [13] 88.2% | [14] 95.8% | [15] 94.8% | [16] 89% | [17] 82.5% | [18] 59% | [19] 92.2% | [20] 88.9%

C=C(C)[C@@H]1CC[C@]2(C(=O)n3ccnc3)CC[C@]3(C)[C@H](CC[C@@H]4[C@@]5(C)CCCNC(C)(C)[C@@H]5CC[C@]43C)[C@@H]12
inactive: [1] 37% | [4] 20.5% | [5] 10.8% | [6] 59.4% | [8] 24.6% | [13] 81.1% | [14] 52.6% | [16] 12.9% | [18] 31.9%
active: [2] -38.4% | [3] -74.4% | [7] -54.7% | [9] 5.14% | [10] -78.6% | [11] 3.01% | [12] 1.76% | [15] -45.5% | [17] -97.9% | [19] -92% | [20] -51.5%

NC(=O)c1ccc(C2C3=C(CCCC3=O)OC3=C2C(=O)c2ccccc2C3=O)cc1 (stereo not given)
inactive: [1] 12.1% | [5] 60% | [7] 42.9% | [11] 53.8% | [12] 29.7% | [14] 49.6% | [16] 12.3% | [20] 59.6%
active: [2] 5.5% | [3] -16.3% | [4] 5.67% | [6] 9.54% | [8] 0.536% | [9] -7.13% | [10] -0.786% | [13] -1.57% | [15] 0.896% | [17] -93.9% | [18] -38.8% | [19] -19.3%

COc1ccc(Sc2[nH]c(C(C)=O)c3ccccc23)cc1
inactive: [1] 89.4% | [2] 11.9% | [3] 74% | [4] 83.3% | [5] 69.1% | [6] 73.2% | [7] 93.4% | [8] 72.2% | [9] 84.1% | [10] 62.3% | [11] 53.9% | [12] 47.6% | [13] 48.1% | [14] 67.1% | [15] 76% | [16] 52.1% | [17] 45.1% | [18] 47.1% | [19] 71.9% | [20] 84.1%

COc1ccc(/C(=N\O)c2cc(C)c(OC)c(C)c2)cc1O
inactive: [1] 29.4% | [2] 12% | [3] 67% | [4] 24.8% | [5] 62.9% | [6] 30.4% | [7] 29.7% | [9] 70% | [10] 13.6% | [11] 16.3% | [13] 38.4% | [14] 29.8% | [15] 22.1% | [16] 37.6% | [18] 35.3% | [19] 24.2% | [20] 55.4%
active: [8] 2.65% | [12] -8.4% | [17] -7.18%

Nc1c(C(=O)Nc2cccc3ccccc23)sc2nc3c(cc12)COCC3
inactive: [1] 58.7% | [2] 17.5% | [3] 60.8% | [4] 53.3% | [5] 41.4% | [6] 56.5% | [7] 28.9% | [8] 30% | [9] 54.5% | [10] 35.7% | [11] 32.2% | [12] 12.4% | [13] 30.9% | [14] 33.4% | [15] 30% | [16] 53.5% | [17] 31% | [18] 30.2% | [19] 42.7% | [20] 60.6%

O=C(Nc1ccccc1)NS(=O)(=O)c1c[nH]c(=S)[nH]c1=O
inactive: [1] 105% | [2] 103% | [3] 100% | [4] 105% | [5] 127% | [6] 97.1% | [7] 97.8% | [8] 99.8% | [9] 92.5% | [10] 104% | [11] 109% | [12] 73.7% | [13] 89.2% | [14] 106% | [15] 93.3% | [16] 100% | [17] 104% | [18] 99.5% | [19] 92.4% | [20] 116%

O=C(Nc1ccc2ncnc(Nc3ccc(F)c(Cl)c3)c2c1)c1ccccc1
inactive: [1] 36.1% | [2] 69.4% | [3] 90.4% | [4] 79.8% | [5] 73.1% | [6] 67.1% | [7] 82% | [8] 78.6% | [9] 96.8% | [10] 90.1% | [11] 52.1% | [12] 79% | [13] 28.5% | [14] 76.8% | [15] 42.8% | [16] 72.7% | [17] 86.5% | [18] 92.2% | [19] 63.9% | [20] 97.5%

COc1ccc([C@H]2[C@@H](F)C(=O)N2c2cc(OC)c(OC)c(OC)c2)cc1F
active: [1] 9.46% | [2] 9.45% | [8] 4.17% | [10] 1.91% | [12] 3.73% | [17] -31.5%
inactive: [3] 74% | [4] 19.6% | [5] 28.8% | [6] 33.1% | [7] 18.6% | [9] 38.7% | [11] 13.6% | [13] 50.9% | [14] 34.1% | [15] 11.9% | [16] 23.1% | [18] 53.4% | [19] 24% | [20] 57.7%

O=C(Nc1nc(-c2ccccc2Cl)cs1)c1cc(-c2ccc(Br)cc2)nc2ccccc12
inactive: [1] 69.3% | [2] 23.5% | [3] 75.1% | [4] 27.3% | [5] 59% | [6] 66.4% | [7] 34.4% | [8] 76.1% | [9] 29.5% | [10] 62.5% | [11] 61.6% | [12] 37.4% | [13] 96.8% | [14] 71% | [15] 46.1% | [16] 43.1% | [17] 27.9% | [18] 48.8% | [19] 50% | [20] 80.3%

COc1ccc2[nH]c(=O)c(/C=C/C(=O)/C=C/c3ccc(O)c(OC)c3)cc2c1
inactive: [3] 52.8% | [4] 18.3% | [7] 17.5% | [9] 40.3% | [13] 59.8% | [14] 36.3% | [18] 10.8% | [20] 16.8%
active: [1] 8.26% | [2] 4.67% | [5] -76.7% | [6] 9.98% | [8] 8.47% | [10] -32.4% | [11] 2.08% | [12] -38.7% | [15] -13% | [16] 9.53% | [17] 9.36% | [19] -36%

CCOC(=O)/C(=C/c1c(-c2ccccc2)[nH]c2ccccc12)C(=O)c1ccc(Cl)cc1
inactive: [1] 65.9% | [3] 92.8% | [4] 63% | [5] 54.3% | [6] 56.1% | [8] 81.5% | [9] 77.2% | [10] 39.5% | [11] 21.2% | [12] 44% | [13] 35% | [14] 79.4% | [15] 50.5% | [16] 12.5% | [17] 53.4% | [18] 43.5% | [19] 44.3% | [20] 75.6%
active: [2] 5.66% | [7] -15.3%

Reference: PubChem BioAssay (NCI)
